Experimental data: PubChem BioAssay (EPA / NIEHS)
Active and inactive are the calls of the source. How the source made its calls: active means hit-call score of the fitted dose curve at least 0.9, where 1 is the maximum; inactive means score below 0.9.

Key:
Details in all cases: mRNA level, 48 h; actives raise or lower the signal
[1] = read-out: sulfotransferase 2A1 (SULT2A1), SULT2A1 (gene 6822); test: LTEA_HepaRG_SULT2A1: Life Technologies and Expression Analysis (LTEA) Assay for sulfotransferase 2A1 (SULT2A1) using HepaRG (AID 2283531)
Outline: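 HepaRG human liver cells, 48 h exposure in serum-free induction medium to 8 half-log concentrations topping at 100 µM (0.5% DMSO), duplicate wells. SULT2A1 mRNA measured by TaqMan qRT-PCR, normalized to ACTB/GAPDH/POLR2A; bidirectional fit against DMSO.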

[2] = read-out: Transforming Growth Factor (TGFA), TGFA (gene 7039); test: LTEA_HepaRG_TGFA: Life Technologies and Expression Analysis (LTEA) Assay for Transforming Growth Factor (TGFA) using HepaRG (AID 2283532)
Outline: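 Differentiated human HepaRG cells, plated 48 h then switched to serum-free induction medium, were exposed in duplicate for 48 h to 8-point half-log series from 100 uM in 0.5% DMSO. TGFA mRNA measured by qRT-PCR, normalized to ACTB/GAPDH/POLR2A, bidirectional fit versus DMSO.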

[3] = read-out: Transforming Growth Factor (TGFB1), TGFB1 (gene 7040); test: LTEA_HepaRG_TGFB1: Life Technologies and Expression Analysis (LTEA) Assay for Transforming Growth Factor (TGFB1) Transporter using HepaRG (AID 2283533)
Outline: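 Differentiated HepaRG cells exposed 48 hr in serum-free induction medium to eight half-log concentrations up to 100 uM (0.5% DMSO), duplicate; TGFB1 mRNA by TaqMan qRT-PCR normalised to ACTB, GAPDH, POLR2A; bidirectional fit against DMSO.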

[4] = read-out: TIMP1, TIMP1 (gene 7076); test: LTEA_HepaRG_TIMP1: Life Technologies and Expression Analysis (LTEA) Assay for TIMP1 using HepaRG (AID 2283534)
Outline: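 Differentiated HepaRG cells exposed 48 h in serum-free induction medium, duplicates, eight half-log concentrations from 100 uM in 0.5% DMSO. TIMP1 mRNA by qRT-PCR normalized to ACTB, GAPDH, POLR2A; bidirectional fitting against DMSO.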

[5] = read-out: Tumor necrosis factor receptor 1 (TNFRSF1A), TNFRSF1A (gene 7132); test: LTEA_HepaRG_TNFRSF1A: Life Technologies and Expression Analysis (LTEA) Assay for Tumor necrosis factor receptor 1 (TNFRSF1A) using HepaRG (AID 2283535)
Outline: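 Differentiated HepaRG cells in serum-free induction medium, exposed 48 h in duplicate to 8 half-log concentrations up to 100 uM in 0.5% DMSO. TNFRSF1A mRNA by Fluidigm TaqMan qRT-PCR, normalized to ACTB, GAPDH, POLR2A; bidirectional fit.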

[6] = read-out: Thyroid Hormone Responsive (THRSP), THRSP (gene 7069); test: LTEA_HepaRG_THRSP: Life Technologies and Expression Analysis (LTEA) Assay for Thyroid Hormone Responsive (THRSP) using HepaRG (AID 2283536)
Outline: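 Differentiated human HepaRG cells were exposed in duplicate for 48 h in serum-free induction medium to eight concentrations (top 100 uM, half-log steps, 0.5% DMSO). Expression was quantified by TaqMan qRT-PCR, normalized to ACTB, GAPDH and POLR2A, with bidirectional fitting against DMSO.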

[7] = read-out: Cellular tumor antigen p53 (Homo sapiens) (UniProt P04637); test: LTEA_HepaRG_TP53: Life Technologies and Expression Analysis (LTEA) Assay for Tumor Protein P53 (TP53) using HepaRG (AID 2283537)
Outline: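 Gain or loss of TP53 mRNA signal is scored relative to 0.5% DMSO after 48 h chemical treatment of HepaRG liver cells, tested in duplicate at eight half-log concentrations up to 100 uM.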

[8] = read-out: UDP glucuronosyltransferase (UGT1A1), UGT1A1 (gene 54658); test: LTEA_HepaRG_UGT1A1: Life Technologies and Expression Analysis (LTEA) Assay for UDP glucuronosyltransferase (UGT1A1) using HepaRG (AID 2283538)
Outline: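 HepaRG cells, 0.5% DMSO vehicle, 48 h exposure in serum-free induction medium to 8-point half-log series topping at 100 uM, in duplicate. UGT1A1 mRNA by Fluidigm qRT-PCR, normalized to ACTB/GAPDH/POLR2A; bidirectional fit versus DMSO.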

[9] = read-out: UDP glucuronosyltransferase (UGT1A6), UGT1A6 (gene 54578); test: LTEA_HepaRG_UGT1A6: Life Technologies and Expression Analysis (LTEA) Assay for UDP glucuronosyltransferase (UGT1A6) using HepaRG (AID 2283539)
Outline: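 Differentiated HepaRG cells, ~100,000/well, were exposed for 48 h in serum-free induction medium with 0.5% DMSO to 8-point half-log series topping at 100 uM, in duplicate. mRNA measured by Fluidigm TaqMan qRT-PCR, normalized to ACTB, GAPDH and POLR2A.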

[10] = read-out: X-box binding protein 1 (XBP1), XBP1 (gene 7494); test: LTEA_HepaRG_XBP1: Life Technologies and Expression Analysis (LTEA) Assay for X-box binding protein 1 (XBP1) using HepaRG (AID 2283540)
Outline: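 Differentiated human HepaRG cells in serum-free induction medium exposed 48 h in duplicate to eight half-log concentrations up to 100 uM in 0.5% DMSO. XBP1 mRNA measured by Fluidigm TaqMan qRT-PCR, normalized to ACTB, GAPDH, POLR2A; bidirectional fitting against DMSO.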

Measured: AC50

Sequence of Cellular tumor antigen p53 (Homo sapiens) (P04637 whole entry, looked up): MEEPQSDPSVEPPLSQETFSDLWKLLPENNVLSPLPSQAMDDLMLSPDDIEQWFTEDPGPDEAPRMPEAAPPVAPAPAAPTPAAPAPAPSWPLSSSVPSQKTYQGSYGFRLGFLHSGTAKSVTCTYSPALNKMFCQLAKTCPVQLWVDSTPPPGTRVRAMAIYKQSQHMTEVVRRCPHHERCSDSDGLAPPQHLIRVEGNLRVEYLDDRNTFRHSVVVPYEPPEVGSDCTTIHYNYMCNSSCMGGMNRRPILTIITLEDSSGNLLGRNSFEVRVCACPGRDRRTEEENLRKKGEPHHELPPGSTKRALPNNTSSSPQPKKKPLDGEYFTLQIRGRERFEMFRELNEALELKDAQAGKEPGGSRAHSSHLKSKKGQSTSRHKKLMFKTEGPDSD

COC(=O)c1c(Cl)c(Cl)c(C(=O)OC)c(Cl)c1Cl
inactive: all assays above

CC(=O)OC[C@H]1O[C@@](COC(C)=O)(O[C@H]2O[C@H](COC(C)=O)[C@@H](OC(C)=O)[C@H](OC(C)=O)[C@H]2OC(C)=O)[C@@H](OC(C)=O)[C@@H]1OC(C)=O
not listed: [2]
inactive: all other assays above

C[C@](N)(Cc1ccc(O)c(O)c1)C(=O)O
inactive: all assays above

COc1ccc(-n2nc(C(F)F)cc2-c2ccc(S(C)=O)cc2)cc1 (stereo unspecified)
active: [8] 39.6 µM
inactive: all other assays above

CCOC(=O)COc1ccc2c(c1)CC(NCC(O)c1cccc(Cl)c1)CC2 (stereo unspecified)
active: [10] 45.8 µM
inactive: all other assays above

CCOC(=O)c1ccc(C2CCC(NC[C@H](O)COc3ccc(O)c(NS(C)(=O)=O)c3)CC2)cc1 (stereo partly specified)
inactive: all assays above

O=C(CCCCCCCCc1cccnc1)N1CCC(C=C(c2ccccc2)c2ccccc2)CC1
inactive: [3]
active: [1] 30.6 µM | [4] 78.7 µM | [5] 79.2 µM | [6] 18.8 µM | [7] 22.9 µM | [8] 32.9 µM | [9] 33.6 µM | [10] 30.9 µM

CC(O)CN(CCN(CC(C)O)CC(C)O)CC(C)O (stereo unspecified)
inactive: all assays above

Cc1ccc(S(=O)(=O)O)cc1C
inactive: all assays above

O=C(O)c1cccc(Oc2ccccc2)c1
not listed: [1]
inactive: all other assays above

On1ccccc1=S
not listed: [1]
inactive: all other assays above

CC(C)c1cccc(C(C)C)c1N1C(=O)c2ccc(O)cc2C1=O
active: [6] 90.2 µM | [8] 10.8 µM
not listed: [2]
inactive: all other assays above

CCCCCCc1ccc(O)cc1O
not listed: [2]
inactive: all other assays above

CN(C)c1ccc(Cc2ccc(N(C)C)cc2)cc1
active: [6] 19.5 µM | [8] 11.5 µM | [9] 85.6 µM
not listed: [2]
inactive: all other assays above

CC[C@H]1CC[C@H](NCc2cc3c(cc2OC)[C@H]2C[C@H]2C(=O)N3C)[C@H](c2ccccc2)N1
active: [1] 50 µM | [6] 29.3 µM | [8] 19 µM
not listed: [2]
inactive: all other assays above

CNCc1ccc(NC(=O)c2c[nH]c3c2C(=O)CCC3)cc1
not listed: [2]
inactive: all other assays above

CNS(=O)(=O)c1cc(C(=O)N2CCC(CCN3C4CCC3CC(n3c(C)nc5ccccc53)C4)(c3cccc(F)c3)CC2)c(Cl)cc1F (stereo unspecified)
active: [1] 9.92 µM | [3] 19.4 µM | [8] 9.92 µM | [9] 50 µM
not listed: [2]
inactive: all other assays above

CCCN(C1CCN(C(=O)C2CCNCC2)CC1)[C@@H]1CCc2ccc(OC)cc2C1
active: [1] 83.5 µM | [6] 80.1 µM | [8] 69.3 µM | [9] 81 µM | [10] 28.2 µM
inactive: [3] | [4] | [5] | [7]

Fc1ccccc1[C@@H](F)COC1CCC(Nc2ncnc3[nH]ncc23)CC1 (stereo partly specified)
active: [2] 50 µM | [8] 68 µM | [9] 50 µM
not listed: [1]
inactive: all other assays above

C=CCCCCCCCCC(=O)O
not listed: [2]
inactive: all other assays above

NC(=O)NO
not listed: [1]
inactive: all other assays above
